Rows were chosen to be rich in hits. Some 19% of all compounds tested hit in one or more screens of this group.
Pf growth 96h: Primary qHTS for delayed death inhibitors of the malarial parasite plastid, 96 hour incubation | P. falciparum luciferase reporter growth, 96 h | Potency, µM (top dose mostly 28.7 µM), inactives show at the top dose activity change, negative = inhibition, most hits filed as inhibitors | actives 6.9% (n = 320,000) | AID 504834, 2011; also: potency is read from the fitted curve at half-maximal effect; % is scaled to controls: 0 for no effect and ±100 for the full control effect
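Two-generation exposure (96 h) targets delayed-death phenotype. Reporter parasites carrying integrated firefly luciferase, in red cells at 2% hematocrit and 0.05% parasitemia final, kept at 37 C, 5% CO2; luminescence loss indicates inhibition.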
Cycloheximide cs: Cycloheximide Counterscreen for Small Molecule Inhibitors of Shiga Toxin; actives 12% (n = 300,000); max response, %; AID 2314, 2010; cell reporter, cycloheximide protein synthesis inhibition counterscreen; in the data active = max response mostly above about 13%, no sharp cut-off; inactive = mostly below about 14%; also: read at 38.3 µM for the half of the compounds with a filed dose; 0% is about no effect
Marburg entry inh: qHTS for inhibitors of binding or entry into cells for Marburg Virus; Marburg virus pseudotyped entry inhibition, cell reporter; Potency, µM (series often up to 37.8 µM), for inactives: at the highest dose activity change, negative = inhibition, hits mostly inhibitors; actives 1.8% (n = 300,000); AID 540276, 2011; calls by dose curve; tested in HEK293 cells; also: potency is read from the fitted curve at half-maximal effect; % is scaled to controls: 0 for no effect and ±100 for the full control effect
Pf growth 48h: Primary qHTS for delayed death inhibitors of the malarial parasite plastid, 48 hour incubation; Potency, µM (doses to about 28.7 µM), inactives show at the highest dose activity change, negative = inhibition, actives largely listed as inhibitors; P. falciparum luciferase growth in erythrocytes, 48 h; actives 5.9% (n = 310,000); also: potency is read from the fitted curve at half-maximal effect; % is scaled to controls: 0 for no effect and ±100 for the full control effect
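Read-out is firefly luciferase luminescence from an integrated reporter in P. falciparum, so falling signal marks reduced parasite growth. Infected erythrocytes were at 2% hematocrit and 0.1% parasitemia (final) in Albumax-supplemented RPMI 1640.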
Shiga inhibitor: A qHTS for Small Molecule Inhibitors of Shiga Toxin. Vero cells, Shiga toxin protein synthesis inhibition reporter. inhibition, % at 38.7 µM. actives 9.2% (n = 290,000); in the data active = inhibition mostly above about 28%, no sharp cut-off; inactive = mostly below about 43%; also: 0% is about no effect
Lassa entry inh: qHTS for Inhibitors of binding or entry into cells for Lassa Virus; AID 540256, 2011; actives 1.2% (n = 300,000); Lassa virus pseudotype entry inhibition, cell reporter; Potency, µM (titrated, usually from 37.9 µM), for inactives: at the top dose activity change, negative = inhibition, hits mostly inhibitors; calls by dose curve; tested in HEK293 cells; also: potency is read from the fitted curve at half-maximal effect; % is scaled to controls: 0 for no effect and ±100 for the full control effect; nearly all actives have a fitted effect of over 50% in size
* = called active by the depositor; ? = inconclusive; . = no result shown; [ ] = remark or other dose. Unless noted, calls follow the shape of the dose curve; as a rule, active = well fitted inhibition curve with a large enough effect; inconclusive = small, poorly fitted or top-dose-only effect, or another doubt; inactive = no such curve, though single readings can be large or run the other way.

SMILES	Pf growth 96h	Cycloheximide cs	Marburg entry inh	Pf growth 48h	Shiga inhibitor	Lassa entry inh
S=c1[nH]nc(-c2cccc(Cl)c2)n1/N=C/c1ccc(-c2ccccc2Br)o1	?	-2	.	10µM*	31	.
Nc1ncnc2c1ncn2C1CCCO1 (centres undefined)	-1%	.	?	-15%	.	?
COc1ccc2nc(C)cc(N3CCOCC3)c2c1	43%	0	4%	7%	-11	9%
CCOC(=O)COc1coc(CN2CCN(c3ccccc3)CC2)cc1=O	?	-2	0%[46.1 µM]	10%	21	21%[46.1 µM]
O=C(Cc1ccc(S(=O)(=O)N2CCOCC2)s1)Nc1cc(C(F)(F)F)ccc1N1CCCC1	?	.	?	12µM*	.	?
Cc1cc(Nc2ccc(C(=O)O)cc2)nc(N)n1	22%	-3	-1%	1%	.	-12%
Cc1ccc(-c2csc(N=C(N)N)n2)cc1	-45%	28*	3%[46.1 µM]	?	64*	7%
O=C(O)c1cccc2c1C(=O)c1ccccc1-2	5%	-2	4%[46.1 µM]	-1%	6	12%
COc1ccc(-c2nc3ccccc3n2Cc2ccccc2)cc1	?	25*	3%[46.1 µM]	.	14	-14%[46.1 µM]
CCc1ccc(C2N=C(N)Nc3nc4ccccc4n32)cc1 (centres undefined)	.	.	-6%[46.1 µM]	.	.	?
CCCC(=O)NC(c1ccccc1)c1c(O)ccc2ccccc12 (centres undefined)	11%	-2	.	0%	17	.
Cc1cccc(-n2c(C)nc3c(cnn3-c3ccc(F)cc3)c2=O)c1	9.3µM*	39*	?	?	31	-6%
CCN(CC)c1ncnc2scc(C3COc4ccccc4O3)c12 (centres undefined)	-19%	-2	-26%[46.1 µM]	8.3µM*	1	?
COc1cccc(NC(=O)Nc2ccc3c(c2)nc(C)n3C)c1	41%	26*	?	111%	58*	?
Nc1nc(NCCOCCO)nc(NC2CCCCC2)c1[N+](=O)[O-]	12µM*	-3	-6%[46.1 µM]	?	2	-7%[46.1 µM]
CCC(=O)Nc1nc(C)c(-c2csc(Nc3cccc(C(=O)O)c3)n2)s1	?	11	?	98%	12	14%
N#Cc1nc(-c2ccccc2)oc1N1CCCCC1	?	12	7%	3%	-4	7%
CC(C)N(C(=O)c1nn(C)c2c1CSc1ccccc1-2)C1CCCCC1	2.1µM*	-1	.	-24%	-3	.
Cc1ccc(C)c(C(=O)COc2ncnc3ccccc23)c1	10%	28	5%	25%	70*	-5%
COc1ccc(CN(C(=O)c2snc(C(N)=O)c2N)C(C(=O)NC2CCCC2)c2ccc(OC)c(OC)c2)cc1 (centres undefined)	37%	-5	-22%[46.1 µM]	?	-9	-14%[46.1 µM]
Cc1ccc(N/C=C(/C#N)c2ccsc2)cc1C	263%	42*	?	150%	87*	?
Cc1nn(C)c(Cl)c1/C=N/OC(=O)c1ccccc1	26%	16*	?	-1%	-1	-5%[46.1 µM]
CCNc1nc(NC(C)(C)C)nc(Oc2ccc(=O)n(C)n2)n1	.	.	11%[46.1 µM]	.	.	10%[46.1 µM]
CC(=O)N(C)c1ccc(NC(=O)c2ccco2)cc1	49%	30*	-19%[46.1 µM]	61%	152*	0%
COc1ccc(C)cc1S(=O)(=O)N1CCN(Cc2ccccc2)CC1	-17%	-1	5%	-25%	29	-1%
SMILES	Pf growth 96h	Cycloheximide cs	Marburg entry inh	Pf growth 48h	Shiga inhibitor	Lassa entry inh
O=C(NCc1nc2ccccc2[nH]1)C1=C[C@H](c2ccc3c(c2)OCO3)C[C@H](OCc2ccc(CO)cc2)O1	-23%	10	.	-6%	8	.
Cc1ccc(C)c(N2CCN(C(=O)C3CCCN(c4ncnc5c4nc4n5CCCCC4)C3)CC2)c1 (centres undefined)	?	9	.	9.3µM*	-5	.
O=C(Nc1cccc(-c2cccc(F)c2)c1)C1CCN(C2CCOCC2)CC1	7.4µM*	1	.	?	-5	.
COC(=O)c1cc2ccsc2n1Cc1ccccc1F	12µM*	10	-2%	22%	4	21%
Cc1oc(C(C)(C)C)cc1C(=O)Nc1ccc(C(=O)O)cc1	?	36*	?	54%	48	?
C=CCN(C)CC/C=C1\c2ccccc2CSc2ccccc21	?	-3	?	?	18	1%
COc1ccc(/C=C/C2=CCN(C)CC2)cc1	205%	46*	.	27%	63*	.
CCOC(=O)N1CCN(C(=O)c2ccc3oc(CCCc4ccccc4)nc3c2)CC1	10µM*	39*	?	-6%	81*	?
COc1ccc(C(=O)/C=C/Nc2cc(C)on2)c(OC)c1	57%	25*	17%	50%	65	2%
CCOC(=O)c1c(C)[nH]c(C)c1S(=O)(=O)N(C)CC(=O)NCc1cccc(C)c1	5.9µM*	0	-1%[46.1 µM]	?	9	8%[46.1 µM]
CC(/C=N/NC(=O)c1cc(C2CC2)[nH]n1)=C\c1ccccc1	0%	9.5*	.	2%	24	.
CCC1(c2ccc(F)cc2)NC(=O)N(CC(=O)N(CCC#N)c2ccccc2)C1=O (centres undefined)	8%	-5	8%[46.1 µM]	-4%	-4	.
CCOc1cc2[nH]c(=S)n(CCC(=O)N3CCc4ccccc4C3)c(=O)c2cc1OCC	9.3µM*	-3	6%	?	-7	-10%
O=C(OCCCOC(=O)c1ccc([N+](=O)[O-])o1)c1ccc([N+](=O)[O-])o1	6%	.	6%	13µM*	.	-14%
Cn1c(SCc2ccccc2F)nnc1-c1cnccn1	?	75*	?	123%	111*	-4%
CCC(=O)Nc1ccc(/C(C)=N\NC(=O)c2ccc(C)s2)cc1	?	15*	?	?	21	0%
CCOC(=O)c1ccc(NC(=O)N2CCOc3ccccc32)cc1	.	.	.	.	.	-11%[46.1 µM]
COc1cccc(OC)c1/C=C/C(=O)NC1CCCCC1	?	1	.	16%	1	.
CC(C)(C)C(=O)Nc1ccc2nc(SCC(=O)N3CCOCC3)sc2c1	.	.	12%[46.1 µM]	.	.	18%[46.1 µM]
CN(c1cccc(NC(=O)CCSc2ccccc2)c1)S(C)(=O)=O	0%	38*	3%	44%	35*	11%
COC(=O)c1c(O)c2ccccc2[nH]c1=O	.	-1	-16%	-2%	-3	-3%
O=C(NNc1nc2ccccc2s1)C1CC1	34%	15	18%	38%	28	29%
CCCN(CCC)CCCNc1ccc2nnc(-c3ccc(F)cc3)n2n1	-19%	-2	.	?	-2	.
CC(=O)Nc1nnc(/C=C/c2cccc([N+](=O)[O-])c2)s1	?	5	-3%	-3%	5	?
CC(=O)c1ccc2noc(-c3ccc(Cl)cc3)c2c1	-2%	-3	-14%[46.1 µM]	-7%	15	4%[46.1 µM]

Screens (PubChem)
